Assay outcomes (PubChem BioAssay)
Shown are actives, neighbours in structure and some others; about 7.8% of the full set was active somewhere.
Lassa entry inh = qHTS for Inhibitors of binding or entry into cells for Lassa Virus. Potency, µM (doses to about 37.9 µM), for inactives: at the highest dose activity change, negative = inhibition, actives largely listed as inhibitors. AID 540256, 2011. Lassa virus pseudotype entry inhibition, cell reporter. 300,000 compounds, 1.2% hits; calls by dose curve; tested in HEK293 cells; also: potency is read from the fitted curve at half-maximal effect; nearly all actives have a fitted effect of over 50% in size
VACV mCherry inh = qHTS for Stage-Specific Inhibitors of Vaccinia Orthopoxvirus: mCherry Reporter Primary qHTS. Vaccinia virus mCherry reporter infection, fluorescence. Potency, µM (highest dose often 36.5 µM), for the others: at the top dose activity change, negative = inhibition, hits mostly inhibitors. 310,000 compounds, 0.63% hits. AID 720579, 2013; calls by dose curve; tested in A549 cells; also: potency is read from the fitted curve at half-maximal effect; nearly all actives have a fitted effect of over 35% in size
VACV Venus inh = qHTS for Stage-Specific Inhibitors of Vaccinia Orthopoxvirus: Venus Reporter Primary qHTS. 330,000 compounds, 0.46% hits. AID 720580, 2013. Vaccinia virus Venus reporter expression, fluorescence. Potency, µM (titrated, usually from 36.5 µM), inactives show top-dose activity change, negative = inhibition, most hits filed as inhibitors; calls by dose curve; tested in A549 cells; also: potency is read from the fitted curve at half-maximal effect; nearly all actives have a fitted effect of over 30% in size
HCMV antiviral = qHTS Assay for inhibitors of the human cytomegalovirus (HCMV). HFF cells, HCMV-luciferase reporter, 72 h; stronger effect = lower value. activity change, negative = inhibition, % at 57.5 µM. 410,000 compounds, 4.5% hits. AID 1259415, 2018; in the data active = activity change below about -60%; inconclusive = no clear call, values can overlap the other calls; inactive = above about -39%
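Inhibition of viral replication was scored as loss of reporter luminescence in HFFs infected with HCMV-luciferase (MOI 1 PFU/cell) for 72 h; compounds tested at 2 doses, normalized to buffer and Salinomycin controls.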
HCV inhibitor = qHTS Assay for Inhibitors of Hepatitis C Virus (HCV); 340,000 compounds, 3.4% hits; Huh7.5.1 HCVcc-Cre infection, luciferase reporter, 44 h; Potency, µM (highest dose often 41.8 µM), for inactives: top-dose activity change, negative = inhibition, hits mostly inhibitors; active = well fitted inhibition curve with a large enough effect; inconclusive = small, poorly fitted or top-dose-only effect, or another doubt; inactive = no such curve, though single readings can be large or run the other way; also: potency is read from the fitted curve at half-maximal effect
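A cell-based infection assay in which seeded cells (1,000 per well) receive test compound after 4 h, are inoculated with HCVcc-Cre at approximately 0.5 moi, and are incubated 44 h before luminescence detection.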
MARV entry inh = qHTS for inhibitors of binding or entry into cells for Marburg Virus | Potency, µM (titrated, usually from 37.8 µM), inactives show top-dose activity change, negative = inhibition, most hits filed as inhibitors | 300,000 compounds, 1.8% hits | AID 540276, 2011 | Marburg virus pseudotyped entry inhibition, cell reporter; calls by dose curve; tested in HEK293 cells; also: potency is read from the fitted curve at half-maximal effect
Starred values were filed as active, the others as inactive; i = inactive; ? = inconclusive; / = no result given; ! = not active in a repeat; [ ] = dose if it differs, or a comment. % is scaled to controls: 0 for no effect and ±100 for the full control effect.

SMILES	Lassa entry inh	VACV mCherry inh	VACV Venus inh	HCMV antiviral	HCV inhibitor	MARV entry inh
Fc1ccccc1N=C1NN=C(c2ccccc2)CS1	?	-18%	?	-98*	?	11µM*
CC(C)C[C@H]1CNC(=S)N1C[C@H]1CCCN1C[C@H](Cc1ccc(O)cc1)N1C[C@H](Cc2ccccc2)N(CCc2ccccc2)C1=S	/	8%	-17%	-11	/	/
CC(Nc1nc(-c2ccc(F)cc2)cs1)c1nc2cc(Cl)c(Cl)cc2n1CCOCCO (stereo not given)	/	?	?	30	-15%	/
COc1ccccc1-c1cn[nH]c1-c1ccc(OCc2ccccc2)cc1O	1%[46.1 µM]	?	-1%	-25	-19%	?
CC1=C(c2ccc(Cl)cc2)S(=O)(=O)NC1=NCc1ccc(C)cc1	-13%[46.1 µM]	-10%	-9%	0	/	-26%[46.1 µM]
Clc1ccc(-c2cc3ncc4c(n3n2)-c2ccccc2OC4)cc1	?	-11%	-6%	25	/	1%[46.1 µM]
CCC1CCCCN1c1nc(-c2ccncc2)nc2ccccc12 (stereo not given)	?	/	/	?	11µM*	9.2µM*
O=C(NCCc1ccc(F)cc1)Nc1ccc([N+](=O)[O-])cc1	28%[46.1 µM]	i	-19%	-14	?	?
CCCCC1CCC(C(=O)N(C)CC(=O)Nc2cccc(F)c2)CC1 (stereo not given)	-8%	?	?	10	-24%	?
CCOC(=O)CSC1=C(C#N)C(c2ccc(Cl)cc2)CC(=O)N1 (stereo not given)	/	-30%	-27%	9	?	/
Cc1ccc(OCCOC(=O)Nc2ccccc2)cc1	14%	-11%	-15%	-62*	10%	12%
CCOc1ccc(CCNC(=O)c2ccc(C)c(-n3c(C)nc4cccnc43)c2)cc1OCC	-3%[46.1 µM]	-7%	-12%	0	/	/
O=c1c2ccccc2nc(/C=C/c2cc(Br)ccc2O)n1CCCO	10µM*	11µM*	?	-96*	?	?
COC(=O)c1c(C(=O)OC)c2c3cc(OC)c(OC)cc3cc([Si](C)(C)C)n2c1C(=O)OC	/	/	/	/	/	24%[14.2 µM]
O=C(N/N=C/c1cc([N+](=O)[O-])ccc1O)c1cccc2ccccc12	/	/	/	-112*	/	/
O=C(Nc1ccncc1)c1c(Cl)cccc1Cl	/	/	/	-66*	-15%	/
COCCCN=C1NN=C(c2cc(C)n(-c3ccccc3F)c2C)CS1	15µM*	/	/	?	?	2.1µM*
Cc1cccc2sc(N(CCCN(C)C)C(=O)c3ccc(C(=O)c4ccccc4)cc3)nc12	-29%[46.1 µM]	?	-27%	-72*	?	?
Cc1c(C(=O)NCc2ccco2)sc2nc(-c3ccccc3)cn12	/	-13%	?	18	10µM*	/
N#Cc1ccc(NC(=O)Nc2ccc(Cl)cc2)cc1	?	?	11µM*	-101*	?	?
COc1cccc(-c2nnc3n2N=C(c2cc(OC)ccc2OC)CS3)c1	?	/	/	-62*	10µM*	?
Cc1cc(Br)ccc1NC(=O)c1ccc(NS(=O)(=O)c2c(C)noc2C)cc1	?	-7%	9%	-15	/	11%[46.1 µM]
O=c1c2ccccc2nc(/C=C/c2ccccc2)n1-c1ccc(O)cc1	?	i	-17%	-88*	?	?
COC(=O)C1C(=O)C2=C(CC1C)NC(C)=C(C(=O)OCCOc1ccccc1)C2c1ccc(C)o1 (stereo not given)	?	-19%	-5%	-4	13µM*	?
Cc1nnc(Sc2nc3ccccc3o2)c2ccccc12	-19%	?	?	69	?	18%
SMILES	Lassa entry inh	VACV mCherry inh	VACV Venus inh	HCMV antiviral	HCV inhibitor	MARV entry inh
CCCCN(CC)C(=O)Nc1ccc2c(c1)N(C)C(=O)c1ccccc1S2	?	-13%	-12%	-8	/	?
CCCS(=O)(=O)c1c(S(=O)(=O)CCC)c2cc(C(C)(C)C)ccn2c1C(=O)c1ccc(C)cc1	-16%[46.1 µM]	11%	-5%	-4	/	-4%[46.1 µM]
O=[N+]([O-])c1ccc2c(c1)/C(=N\O)c1ccccc1-2	-3%	-10%	-14%	-85*	?	?
CCO[C@H]1c2c(ccc3ccc(=O)oc23)OC(C)(C)[C@@H]1O	/	i	-6%	2	2.8µM*	/
COc1cc(C(C)=O)ccc1OCCCN1CCC(c2noc3cc(F)ccc23)CC1	/	/	/	15	/	/
Cc1ccc(-c2cc3onc(-c4ccccc4)c3c(=O)n2C)cc1	/	-26%	?	-71*	-10%	/
Cc1ccc(-c2noc(CNC(=O)c3ccc(C)c(Cl)c3)n2)cc1	-7%[46.1 µM]	-15%	-8%	-27	/	?
Nc1c(Br)cc(/C=C/c2ccnc3ccccc23)cc1Br	/	7%	-27%	/	/	/
O=C(CSc1ncnc2scc(-c3ccccc3)c12)N1CCN(c2ccccc2F)CC1	?	-13%	-21%	?	?	?
Cc1ccc(C)c(N2CCN(C(=O)c3cnn(C(C)(C)C)c3C3CCN(C(=O)OC(C)(C)C)CC3)CC2)c1	?	-27%	-29%	7	/	/
CCCCN(C(=O)CSc1nnc(Nc2ccc(C)c(C)c2)s1)c1c(N)n(Cc2ccccc2)c(=O)[nH]c1=O	?	?	?	29	10µM*	?
COc1ccc(Cn2cnc3cnc(Nc4ccc(NC(C)=O)cc4)cc32)cc1OC	/	/	/	-72*	/	/
CCOC(=O)c1ccc(-c2ccc(/C=C(\C#N)c3nc4ccc(C)cc4[nH]3)o2)cc1	?	?	-14%	-79*	/	/
Cc1ccccc1N1C(N)=NC(N)=NC1(C)C	18%	/	-29%	-16	-5%	?
Cn1c(SCc2cccc(C#N)c2)nc2ccccc2c1=O	?	i	-11%	-64*	32µM*	-7%[46.1 µM]
Cc1c(NC(=S)N/N=C/c2ccc(Br)cc2)c(=O)n(-c2ccccc2)n1C	-23%	-13%	-19%	27	15%	-27%
N/C(Cc1ccc(Cl)cc1)=N\OC(=O)c1ccccc1	?	-12%	-19%	33	-1%	13µM*
CCOCC(=O)Nc1nc2ccc(OCC)cc2s1	?	/	/	80	-23%	?
CCOC(=O)c1cccc(NC(=O)N2CC(CC)Oc3ccccc32)c1 (stereo not given)	7%[46.1 µM]	-3%	-12%	-35	/	/
Cc1cccc(C)c1NC(=O)CCCN1C(=O)CCn2nc(-c3cn(C)c4ccccc34)cc21	23%[46.1 µM]	-16%	-4%	-2	/	/
O=C(CSc1ncc2c(n1)-c1ccccc1N(Cc1ccccc1)S2(=O)=O)Nc1ccccc1	8%[46.1 µM]	2%	4%	3	/	/
